# Like-named read-outs stand apart in the source and are kept apart here.
# Experiments:
# Set-up in all cases: species or system human, MV4-11 + K-562 + COLO205 + SK-N-BE2 + OVCAR-8
# AURKB = conditions: read-out: apparent Kd, compound concentrations: 100 nM and 1000 nM (sheet 'Samples'), n = 1
# CAMK2B = conditions: read-out: apparent Kd; compound concentrations: 100 nM and 1000 nM (sheet 'Samples'), CATDS: 0.10460822503909301; n = 1
# EIF2AK1 = conditions: read-out: apparent Kd, compound concentrations: 100 nM and 1000 nM (sheet 'Samples'), n = 1
# MAP2K5 = conditions: read-out: apparent Kd; compound concentrations: 100 nM and 1000 nM (sheet 'Samples'), CATDS: 0.13171106930199999; n = 1
# MAP3K4 = conditions: read-out: apparent Kd; compound concentrations: 100 nM and 1000 nM (sheet 'Samples'), CATDS: 6.3313755179161796E-2; n = 1
# MAP4K2 = conditions: read-out: apparent Kd; compound concentrations: 100 nM and 1000 nM (sheet 'Samples'), CATDS: 8.0363217180658503E-2; n = 1
# MAP4K3 = conditions: read-out: apparent Kd; compound concentrations: 100 nM and 1000 nM (sheet 'Samples'), CATDS: 7.0061337897802001E-2; n = 1
# NEK2 = conditions: read-out: apparent Kd; compound concentrations: 100 nM and 1000 nM (sheet 'Samples'), CATDS: 7.0707362303254903E-2; n = 1
# PTK6 = conditions: read-out: apparent Kd; compound concentrations: 100 nM and 1000 nM (sheet 'Samples'), CATDS: 9.6831640225396698E-2; n = 1
# RIPK3 = conditions: read-out: apparent Kd; compound concentrations: 100 nM and 1000 nM (sheet 'Samples'), CATDS: 5.9468743018389697E-2; n = 1
# STK3 = conditions: read-out: apparent Kd, compound concentrations: 100 nM and 1000 nM (sheet 'Samples'), n = 1
# STK4 = conditions: read-out: apparent Kd, compound concentrations: 100 nM and 1000 nM (sheet 'Samples'), n = 1
# YES1 = conditions: read-out: apparent Kd; compound concentrations: 100 nM and 1000 nM (sheet 'Samples'), CATDS: 8.4422564435587905E-2; n = 1
# BUB1 = conditions: read-out: apparent Kd; compound concentrations:100 nM and 1000 nM (sheet 'Samples'); n = 1
# MAPK14 = conditions: read-out: apparent Kd; compound concentrations:100 nM and 1000 nM (sheet 'Samples'); n = 1
# BMP2K = conditions: read-out: apparent Kd, n = 1
# CDKL5 = conditions: read-out: apparent Kd; compound concentrations: 100 nM and 1000 nM (sheet 'Samples'), CATDS: 7.5707148377712405E-2; n = 1
# FLT3 = conditions: read-out: apparent Kd; compound concentrations: 100 nM and 1000 nM (sheet 'Samples'), CATDS: 9.6631146746451402E-2; n = 1
# GSK3A = conditions: read-out: apparent Kd; compound concentrations: 100 nM and 1000 nM (sheet 'Samples'), CATDS: 8.1333822841740205E-2; n = 1
# GSK3B = conditions: read-out: apparent Kd; compound concentrations: 100 nM and 1000 nM (sheet 'Samples'), CATDS: 7.5519353695847294E-2; n = 1
# HSPE1 = conditions: read-out: apparent Kd; compound concentrations: 100 nM and 1000 nM (sheet 'Samples'), CATDS: 0.31901289007405398; n = 1
# ICK = conditions: read-out: apparent Kd; compound concentrations: 100 nM and 1000 nM (sheet 'Samples'), CATDS: 5.8957301425707501E-2; n = 1
# JAK1 = conditions: read-out: apparent Kd; compound concentrations: 100 nM and 1000 nM (sheet 'Samples'), CATDS: 9.4979881318968506E-2; n = 1
# MAPK9 = conditions: read-out: apparent Kd; compound concentrations: 100 nM and 1000 nM (sheet 'Samples'), CATDS: 5.8843363107673401E-2; n = 1
# NUAK1 = conditions: read-out: apparent Kd; compound concentrations: 100 nM and 1000 nM (sheet 'Samples'), CATDS: 6.5408557388510299E-2; n = 1
# PGK1 = conditions: read-out: apparent Kd; compound concentrations: 100 nM and 1000 nM (sheet 'Samples'), CATDS: 0.33349072490792903; n = 1
# PKM = conditions: read-out: apparent Kd; compound concentrations: 100 nM and 1000 nM (sheet 'Samples'), CATDS: 6.2556323198701705E-2; n = 1
# BMPR2 = conditions: read-out: apparent Kd; compound concentrations:100 nM and 1000 nM (sheet 'Samples'); n = 1
# CDC42 = conditions: read-out: apparent Kd; compound concentrations:100 nM and 1000 nM (sheet 'Samples'); n = 1
# CLK4 = conditions: read-out: apparent Kd; compound concentrations:100 nM and 1000 nM (sheet 'Samples'); n = 1
# MAP3K1 = conditions: read-out: apparent Kd; compound concentrations:100 nM and 1000 nM (sheet 'Samples'); n = 1
# MAP4K5 = conditions: read-out: apparent Kd; compound concentrations:100 nM and 1000 nM (sheet 'Samples'); n = 1
# NUAK2 = conditions: read-out: apparent Kd; compound concentrations:100 nM and 1000 nM (sheet 'Samples'); n = 1
# PLK1 = conditions: read-out: apparent Kd; compound concentrations:100 nM and 1000 nM (sheet 'Samples'); n = 1
# STK10 = conditions: read-out: apparent Kd; compound concentrations:100 nM and 1000 nM (sheet 'Samples'); n = 1
compound,measurement,setting,value
Cn1cc(-c2ccc3c(c2)CCN3C(=O)Cc2ccccc2Cl)c2c(N)ncnc21 [GSK2608885A],potency estimated from few doses,AURKB; CATDS: 9.3884210166783694E-2,825 nM
same,potency estimated from few doses,CAMK2B,685 nM
same,potency estimated from few doses,EIF2AK1; CATDS: 6.5022580640831398E-2,1790 nM
same,potency estimated from few doses,MAP2K5,478 nM
same,potency estimated from few doses,MAP3K4,1920 nM
same,potency estimated from few doses,MAP4K2,1110 nM
same,potency estimated from few doses,MAP4K3,1490 nM
same,potency estimated from few doses,NEK2,1460 nM
same,potency estimated from few doses,PTK6,781 nM
same,potency estimated from few doses,RIPK3,2280 nM
same,potency estimated from few doses,STK3; CATDS: 6.0873779479402902E-2,2130 nM
same,potency estimated from few doses,STK4; CATDS: 7.2736683737858396E-2,1370 nM
same,potency estimated from few doses,YES1,1000 nM
Cl.Oc1cccc(-c2nc(-c3ccccc3)[nH]c2-c2ccncc2)c1 [SB-610251-B],potency estimated from few doses,BUB1,2530 nM
same,potency estimated from few doses,MAPK14,1570 nM
Cc1ccc2c(c1)c(C1=C(c3cn(C)c4ccccc34)C(=O)NC1=O)cn2C [RO0317510-000],potency estimated from few doses,"BMP2K; compound concentrations: 100 nM and 1000 nM (sheet 'Samples'), CATDS: 7.6838434423815494E-2",783 nM
same,potency estimated from few doses,CDKL5,815 nM
same,potency estimated from few doses,FLT3,449 nM
same,potency estimated from few doses,GSK3A,676 nM
same,potency estimated from few doses,GSK3B,820 nM
same,potency estimated from few doses,HSPE1,48.4 nM
same,potency estimated from few doses,ICK,1800 nM
same,potency estimated from few doses,JAK1,467 nM
same,potency estimated from few doses,MAPK9,1810 nM
same,potency estimated from few doses,NUAK1,1250 nM
same,potency estimated from few doses,PGK1,45.2 nM
same,potency estimated from few doses,PKM,1450 nM
COc1cccc(CC(=O)N2CCc3cc(-c4cn(C)c5ncnc(N)c45)ccc32)c1 [GSK2608899A],potency estimated from few doses,AURKB; CATDS: 0.23694703885971399,1340 nM
same,potency estimated from few doses,EIF2AK1; CATDS: 0.26763431459408499,1050 nM
same,potency estimated from few doses,STK3; CATDS: 0.22390025297111801,1510 nM
same,potency estimated from few doses,STK4; CATDS: 0.27956924002989397,966 nM
O=C1Nc2ccc(C(=O)c3ccco3)cc2C1=Cc1cc(Cl)c(O)c(Cl)c1 [GW406108X],potency estimated from few doses,BMPR2,15.8 nM
same,potency estimated from few doses,CDC42,93.8 nM
same,potency estimated from few doses,CLK4,85.5 nM
C[C@@H](Oc1cc(-n2cnc3ccc(OCC4CCN(C)CC4)cc32)sc1C(N)=O)c1ccccc1C(F)(F)F [GSK326090A],potency estimated from few doses,BMP2K; compound concentrations:100 nM and 1000 nM (sheet 'Samples'),1900 nM
same,potency estimated from few doses,MAP3K1,1240 nM
same,potency estimated from few doses,MAP4K5,203 nM
same,potency estimated from few doses,NUAK2,411 nM
same,potency estimated from few doses,PLK1,67.7 nM
same,potency estimated from few doses,STK10,1720 nM

# — publication PMC11062922 (Nature Chemical Biology, 2023)
